According to PubChem BioAssay (Tox21):
Results filed as inconclusive are left out. Entries that show only a call come without a potency. Values without a mark were called inactive. The source made the active and inactive calls. Calls follow the shape of the full dose curve.

test: qHTS assay to identify small molecule agonists of the progesterone receptor (PR) signaling pathway - cell viability counter screen (AID 1346799); settings: PR-UAS-bla HEK293T viability, CellTiter-Glo luminescence, 16 h; series mostly up to 92.4 µM; also: nearly all actives have a fitted effect of over 45% in size
In short: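 Using the same plates as the PR reporter screen, HEK293T PR-UAS-bla cells received compounds for 16 hr at 37C and were then lysed with CellTiter-Glo; luminescence was read 30 min later at room temperature.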

| SMILES | Potency | activity change, negative = cytotoxicity |
| --- | --- | --- |
| Cc1ccc(C)cc1 | inactive | – |
| COC(=O)c1ccccc1C | inactive | – |
| Cc1ccc(C(C)C)cc2c(C)ccc1-2 | inactive | – |
| CCc1ccc(Br)cc1 | inactive | – |
| CC(C)NC[C@@H](O)COc1ccc(CC(N)=O)cc1 | inactive | – |
| CCC(C)[O-].CCC(C)[O-].CCOC(=O)/C=C(/C)[O-].[Al+3] | inactive | – |
| COC(C)=O | inactive | – |
| CC(C)CCOC(=O)/C=C/c1ccccc1 | inactive | – |
| Cc1cccc(C)c1NC(=O)c1ccc(N)cc1 | inactive | – |
| C=CCn1c(=O)n(CC=C)c(=O)n(CC=C)c1=O | inactive | – |
| O[C@@H]([C@H](O)[C@H](O)CBr)[C@H](O)CBr | inactive | – |
| CC(C)Cn1cnc2c(N)nc3ccccc3c21 | – | 13.4% [at 19 µM] |
| CC(C)CCCCCOC(=O)CCS | inactive | – |
| CCCC[P+](C)(CCCC)CCCC | inactive | – |
| Sc1nc2ccccc2s1 | inactive | – |
| O=C(/C=C/c1ccc(O)c(O)c1)O[C@@H](C(=O)O)[C@@H](OC(=O)/C=C/c1ccc(O)c(O)c1)C(=O)O | inactive | – |
| NC[C@H]1O[C@H](O[C@H]2[C@H](O[C@@H]3O[C@H](CO)[C@@H](O)[C@H]3O)C(O)[C@H](N)C[C@@H]2N)[C@H](N)[C@@H](O)[C@@H]1O (stereo partly specified) | – | 9.53% [at 8.39 µM] |
| Cc1c(C)c2c(c(C)c1O)CC[C@@](C)(CCC[C@H](C)CCC[C@H](C)CCCC(C)C)O2 | inactive | – |
| Cc1c(F)c(N2CCNC(C)C2)cc2c1c(=O)c(C(=O)O)cn2C1CC1 (stereo unspecified) | inactive | – |
| OC[C@@H](O)[C@@H](O)CO | inactive | – |
| CCCCCc1ccc(Cl)cc1 | inactive | – |
